Screening data: PubChem, National Center for Advancing Translational Sciences (NCATS)
G9a inh – G9a (human) methyltransferase inhibition; Q96KQ7; G9a H3K9 monomethylation, AlphaScreen, 2 h; Potency, µM (top dose mostly 102 µM), for inactives: top-dose activity, negative = inhibition, actives largely listed as inhibitors; 8.8% of 350,000 active; note: % is set by controls: 0 for no effect and ±100 for the full control effect; nearly all actives have a fitted effect of over 75% in size
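Readings reflect AlphaScreen signal from monomethyl-H3K9 antibody detection. HMT at 20 nM; substrate b-H3K9 500 nM; cofactor SAM 20 uM; 2 h RT reaction; compounds tested as titrations in qHTS with 15 min preincubation.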
L3MBTL1 block – inhibitors of human L3MBTL1; AID 485360; AlphaScreen L3MBTL1–H3K9me1 peptide binding; Q9Y468; Potency, µM (series often up to 57.1 µM), for the others: at the top dose activity, negative = inhibition, actives largely listed as inhibitors; 0.66% of 230,000 active; note: % is set by controls: 0 for no effect and ±100 for the full control effect; nearly all actives have a fitted effect of over 60% in size
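L3MBTL1 (50 nM) pre-complexed 30 min with biotinylated H3(1-15)K9me1 peptide (75 nM), then compounds added for 30 min at room temperature; AlphaScreen streptavidin donor/nickel chelate acceptor beads (10 ug/mL final) read after 30 min dark incubation.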
BAZ2B inh – BAZ2B (human) inhibition; Q9UIF8; Potency, µM (series often up to 114 µM), inactives show at the highest dose activity change, negative = inhibition, usual class: inhibitors; AID 504333; 4.4% of 360,000 active; AlphaScreen BAZ2B-H3K14Ac peptide displacement; note: % is set by controls: 0 for no effect and ±100 for the full control effect; nearly all actives have a fitted effect of over 60% in size
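AlphaScreen displacement of biotin-H3(5-23)K14Ac peptide (50 nM final) from BAZ2B (50 nM final) in PBS pH 7.4, 0.01% Tween-20; complex preformed 30 min RT, then compounds (top 110 uM) 30 min RT, beads 20 min dark.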
JMJD2A Tudor inh – JMJD2A Tudor domain (human) inhibition; O75164; AlphaScreen JMJD2A-Tudor / H3K4me3 peptide binding; Potency, µM (highest dose often 114 µM), inactives show at the top dose activity change, negative = inhibition, most hits filed as inhibitors; 4.4% of 390,000 active; AID 504339; note: % is set by controls: 0 for no effect and ±100 for the full control effect; nearly all actives have a fitted effect of over 50% in size
Sfp inh – Sfp phosphopantetheinyl transferase inhibition; Q9F4F7; Biochemical Sfp PPTase activity, qHTS; Potency, µM, for inactives: largest response in the series, negative = inhibition, most hits filed as inhibitors; 3.5% of 310,000 active; AID 1490;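 note: the enzyme is Sfp with the accession as filed and its product quenches rhodamine fluorescence; 0% = enzyme reaction without inhibitor and -100% = no enzyme wells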
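Sfp 15 nM + cpd, 15 min RT; start w/ rhodamine-CoA 5 uM, BHQ-2-YbbR 12.5 uM (final); 50 mM Hepes pH 7.6, 10 mM MgCl2, 0.01% NP-40, 0.01% BSA; read 525/598 nm at 0 and 30 min.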
HP1b binding inh – HP1-beta chromodomain-methylated histone interaction inhibition; AID 540317; AlphaScreen HP1-beta / biotin-H3K9me3 peptide binding; Potency, µM (top dose mostly 114 µM), for the others: at the highest dose activity change, negative = inhibition, actives largely listed as inhibitors; 0.56% of 390,000 active; note: nearly all actives have a fitted effect of over 70% in size
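Compound inhibition of the preformed complex between 50 nM HP1-beta and 50 nM biotinylated H3K9me3 peptide was read by AlphaScreen. Buffer was PBS pH 7.4 with 0.01% Tween-20. Incubations ran 30 min at room temperature, with 10 ug/mL donor/acceptor beads.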
An asterisk follows results filed as active; [ ] = remark or other dose. A selection: hits, their analogues and other compounds. The true share with any hit is near 12%. Calls come from the whole dose curve; as a rule, active = well fitted curve in the direction sought with a large enough effect; inconclusive = small, poorly fitted or top-dose-only effect, or another doubt; inactive = no such curve, though single readings can be large; an effect the other way counts as inactive or inconclusive. Potency is the fitted concentration of half-maximal effect.

How did N#C/C(=C\c1ccccc1)C(=O)Nc1cc(S(=O)(=O)N2CCOCC2)ccc1N1CCCC1 do in these assays?
G9a inh: 45µM*; L3MBTL1 block: -10%; BAZ2B inh: -9%; JMJD2A Tudor inh: -34%; Sfp inh: -5%; HP1b binding inh: -7%

How did COc1ccc(NS(=O)(=O)c2cnc(N)nc2)cc1Cl do in these assays?
G9a inh: -31%[59 µM]; BAZ2B inh: -3%; JMJD2A Tudor inh: 50µM*; HP1b binding inh: 31%[57 µM]

What do the screens show for `Cc1cccc(-c2ccc3ncnc(NCc4cc(C)cs4)c3c2)c1`?
G9a inh: -7%[12.7 µM]; L3MBTL1 block: -3%; BAZ2B inh: -2%

How did O=C(O)C1CC=CCC1C(=O)NNc1ccccc1 (stereo not given) do in these assays?
G9a inh: 14µM*; BAZ2B inh: -11%; JMJD2A Tudor inh: 10%[57.1 µM]; Sfp inh: 17%; HP1b binding inh: 5%

Results for CCOc1ccc(NC(=S)NC(=O)c2ccco2)cc1 ?
G9a inh: inconclusive; BAZ2B inh: 24%; JMJD2A Tudor inh: -23%; Sfp inh: 56µM*; HP1b binding inh: 8%

Results for COc1cc(NC(=O)CC(C)n2ccnc2)cc(OC)c1 (stereo not given) ?
G9a inh: 5%; BAZ2B inh: 1%; JMJD2A Tudor inh: -5%; Sfp inh: 17%; HP1b binding inh: 32%

Results for Cc1cccc(C(=O)N/N=C/c2ccccn2)c1 ?
G9a inh: 16µM*; L3MBTL1 block: 28%; BAZ2B inh: 3%; JMJD2A Tudor inh: inconclusive; Sfp inh: 45µM*; HP1b binding inh: 7%

How did COc1cc(NS(=O)(=O)c2ccc(Nc3nc(-c4cccc([N+](=O)[O-])c4)cs3)cc2)nc(OC)n1 do in these assays?
G9a inh: 50µM*; L3MBTL1 block: 0%; BAZ2B inh: 45µM*; JMJD2A Tudor inh: inconclusive; Sfp inh: 3%; HP1b binding inh: inconclusive

What do the screens show for `Cn1cnc([N+](=O)[O-])c1SCCO`?
G9a inh: 22µM*; L3MBTL1 block: 3%; BAZ2B inh: -14%; JMJD2A Tudor inh: -12%; Sfp inh: -25%; HP1b binding inh: 27%

How did Cc1ccc(Nc2nc(-c3ccc(F)cc3)cs2)nc1 do in these assays?
G9a inh: -2%[59 µM]; L3MBTL1 block: -2%; BAZ2B inh: -24%; JMJD2A Tudor inh: 2%; Sfp inh: 11%; HP1b binding inh: 36%

How did COc1cccc(CSc2nccn2C)c1 do in these assays?
BAZ2B inh: -9%; JMJD2A Tudor inh: -10%; Sfp inh: 6%; HP1b binding inh: 19%

Results for CCN(CC)C(=O)C1CCCN(Cc2sccc2C)C1 (stereo not given) ?
G9a inh: 32µM*; BAZ2B inh: 28µM*; JMJD2A Tudor inh: 3.5µM*; Sfp inh: -13%; HP1b binding inh: inconclusive

What do the screens show for `CCC(=O)O[C@@H](OP(=O)(CCCCc1ccccc1)CC(=O)N1C[C@H](C2CCCCC2)C[C@H]1C(=O)O)C(C)C` (stereo not given in full)?
G9a inh: -10%[12.7 µM]; Sfp inh: -8%

How did CC(C)(C)NC(=O)[C@@H]1CN(Cc2cccnc2)CCN1C[C@@H](O)C[C@@H](Cc1ccccc1)C(=O)N[C@H]1c2ccccc2C[C@H]1O do in these assays?
JMJD2A Tudor inh: 89µM*; HP1b binding inh: 8%

Results for O=S(=O)(NCc1ccccc1)c1ccc(Cl)cc1 ?
G9a inh: 14%; BAZ2B inh: -2%; JMJD2A Tudor inh: -4%[57.1 µM]; Sfp inh: 7%; HP1b binding inh: 72%
